Entries with a potency or affinity are not part of this list. The source made the active and inactive calls.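 How the source made its calls: active means fluorescent signal decreased by at least 40%; inconclusive means no clear call, values can overlap the other calls; inactive means the rest, including activity opposite to the expected direction.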
Assay: inhibition of fibronectin matrix deposition – AH1F cells, Alexa488-fibronectin fluorescence, cherry-pick, set 2, dose response (AID 1117283);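 further: AH1F fibroblasts given Alexa488-labelled fibronectin at 24 nM final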
Details: AH1F fibroblasts, overnight; series mostly up to 35 µM

Compound: C=C1C(=O)O[C@@H]2C[C@@H](C)[C@@H]3C=CC(=O)[C@@]3(C)[C@@H](O)[C@H]12
- outcome: inactive

Reference: PubChem BioAssay AID1117283 (Broad Institute, 2014)
